Data published in the supplement of paper PMC11417369.
Over roughly 25,000 sequences, “ln(normalized median fluorescence intensity)” has its median near 6.7; the highest 2% begin near 10. What follows is part of a selection rich in the highest values, with near analogues and random picks from the rest.

Each sequence was assayed on PfHDP1 homeodomain (GST-tagged) (assay: gcPBM binding intensity (ln(normalized median fluorescence intensity)); higher = stronger DNA binding).
In short: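 Each value is the highest Masliner-normalised natural-log median intensity across replicate spots of either orientation of a probe. The probes were primer-extended double-stranded 36-bp intergenic genomic sequences on an Agilent 4 × 180k array, alongside negative controls, exposed for 1 h to GST-tagged P. falciparum DNA-binding domains expressed in E. coli. Bound protein was picked up with Alexa488 anti-GST antibody and scanned at 488 nm.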
“TGAACTCATAGGAAAACACACATATGTGTAATATAT [CACACA_site4267]” was tested, and the “gcPBM binding intensity (ln)” value was 7.27.
With “TTTCCCTACCAAAAATGTACTTATAAGCGTTTTTAT [XGTACX_site739]” the “gcPBM binding intensity (ln)” value was 6.5.
With TATAAGGCAATAATAGTGCACTAAGATATATAATGA the “gcPBM binding intensity (ln)” value was 10.7.
In the case of TTTAGTGAGTTTGTTGTGCACTGAAAAAATTACAAT, the “gcPBM binding intensity (ln)” value was 10.4.
In the case of “TAAATATGCTCACAGATGCACTAACACATTTTTATA [GTGCAC_site9997]”, the “gcPBM binding intensity (ln)” value was 10.4.
In the case of “TTTTTTTTTCCGTGTTGTACAAAAAAAAAGATTTTG [XGTACX_site3925]”, the “gcPBM binding intensity (ln)” value was 6.21.
For “TTTCTAATTTATATCACACACATATATTTATAGTAA [CACACA_site6280]”, the “gcPBM binding intensity (ln)” value was 6.53.
For “AAATTCATAAAAATATTTTATAATTATATATAGAAT [TGCATGCA_negctrl_site343]”, the “gcPBM binding intensity (ln)” value was 6.34.
For “GATTAATTTAAAAAATGTACATTTTATTGTATAACC [XGTACX_site5539]”, the “gcPBM binding intensity (ln)” value was 6.55.
For “GAATGCCTTGAAAATAGTACAATTAAGAAAAAATAC [XGTACX_site8002]”, the “gcPBM binding intensity (ln)” value was 6.53.
“AAAAAAAAAATATACACACACATATATATATATATA [CACACA_site3404]” was tested, and the “gcPBM binding intensity (ln)” value was 9.35.
For “TGGGCACCCATATACACACACAAATACAATGATAAA [CACACA_site4762]”, the “gcPBM binding intensity (ln)” value was 6.48.
“ATATTATTTTATGCTACACACATTTTCTCTTATAAA [CACACA_site943]” was tested, and the “gcPBM binding intensity (ln)” value was 7.25.
In the case of “AAGTTTATTATATATAAATTATTATATATATATATA [CACACA_negctrl_site189]”, the “gcPBM binding intensity (ln)” value was 9.02.
“AAAAGGAAGATATATACACACATACAAATATTTATA [CACACA_site7093]” was tested, and the “gcPBM binding intensity (ln)” value was 6.71.
With “AAAAAAAAAAAAAAAGGTACAGTAAAAAATTCCTCT [XGTACX_site5947]” the “gcPBM binding intensity (ln)” value was 6.46.
In the case of “ATGGTGCAACATTATGCACACCGTTAAATAACTAAT [CACACA_site9280]”, the “gcPBM binding intensity (ln)” value was 11.7.
“AAGATTAAACATTGCACACAAAAACATATTTTCTAT [CACACA_site530]” was tested, and the “gcPBM binding intensity (ln)” value was 9.7.
“TATACAAACTATGATGCACACATATATATATGTATA [CACACA_site8327]” was tested, and the “gcPBM binding intensity (ln)” value was 8.97.
In the case of “ATATATATATATATATGTACTTATTTATCGTATTAT [XGTACX_site3520]”, the “gcPBM binding intensity (ln)” value was 9.59.
In the case of “TTTTTTTTTATTATCATGCACACATTTTTTTTTTTT [CACACA_site2254]”, the “gcPBM binding intensity (ln)” value was 9.1.
For “TTATTATTCATATATTCACACATTAAAATTTTTCAA [CACACA_site4243]”, the “gcPBM binding intensity (ln)” value was 6.62.
With “TTTTTTTCTAATTATGCACACATATCAAAATATTCA [CACACA_site8886]” the “gcPBM binding intensity (ln)” value was 10.2.
In the case of “AAAATTTAATATAATGCACACATAAAAAAAAAAAAT [CACACA_site8425]”, the “gcPBM binding intensity (ln)” value was 10.4.
For “TATATGAAAATGTTCATACACACATAAAAAAAAAAA [CACACA_site3237]”, the “gcPBM binding intensity (ln)” value was 6.41.
